Data from the supplement of paper PMC13094657.
± gives the standard deviation of the averaged measurements.

How the values were obtained:
[1] = test system: MDA-MB-231; assay: cell viability relative to vehicle unstimulated control (fraction); higher = more viable cells; details: pre-treatment time: 18 h then 24 h IFNg/TNF
[2] = test system: MDA-MB-231; assay: kynurenine production, fold change vs DMSO IFNg/TNF control; higher = more kynurenine produced (less inhibition); details: pre-treatment time: 18 h then 24 h IFNg/TNF
Outline: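 MDA-MB-231 cells were seeded in 96-well plates at 7 × 10^4/well and, 24 h later, pre-treated for 18 h with each natural product in 0.1% DMSO. They were then stimulated for 24 h at 37°C with IFNγ (1 U/ml) and TNF (6.25 ng/ml). Supernatants were treated with trichloroacetic acid and p-dimethylaminobenzaldehyde and read at 492 nm against 0–100 μM standards. Kynurenine production is expressed as fold change over cytokine-stimulated vehicle wells on the same plate and, in the first screening round, averaged across duplicate plates.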
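Wherever cell viability relative to vehicle unstimulated control is given: viability of the cells left after supernatant collection, read with Deep Blue dye added for 4 h, as absorbance at 570 nm minus 600 nm.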

SMILES | cell viability [1] | kynurenine production [2]
CC(CCC(OC1OC(CO)C(O)C(O)C1OC1OC(CO)C(O)C(O)C1O)C(C)(C)O)C1CCC2(C)C3CC=C4C(CCC(OC5OC(CO)C(O)C(O)C5O)C4(C)C)C3(C)C(O)CC12C (stereo not given) [Mogroside III-E] (compound dose: 10 uM) | 1.08 ± 0.013 | 0.996 ± 0.3
C=CC(=C)CCC=C(C)CCC=C(C)C [(E)-β-Farnesene] (compound dose: 10 uM) | 0.977 ± 0.015 | 0.723 ± 0.27
CC(=O)OCC1=COC(OC(C)=O)C2C(C)CCC12 (stereo not given) [Teucrein] (compound dose: 10 uM) | 0.889 ± 0.026 | 0.842 ± 0.086
COC(=O)C1=CO[C@@H](O[C@@H]2O[C@H](CO)[C@@H](O)[C@H](O)[C@H]2O)[C@H]2[C@@H]1C(=O)C[C@@H]2C [Verbenalin] (compound dose: 10 uM) | 0.953 ± 0.052 | 0.834 ± 0.12
CC1=CCC2CC1C2(C)C (stereo not drawn) [(-)-α-Pinene] (compound dose: 10 uM) | 1.01 ± 0.035 | 1.21 ± 0.14
C=C1C(=O)O[C@@H]2/C=C(\C)CC/C=C(\C)CC[C@@H]12 [Costunolide] (compound dose: 10 uM) | 1.03 ± 0.059 | 0.474 ± 0.063
C[C@@]12CCc3occc3[C@H]1CC[C@@]13C[C@@H](CC[C@H]12)[C@@](O)(CO)C3 [Cafestol] (compound dose: 10 uM) | 1.03 ± 0.067 | 0.75 ± 0.4
COc1cc2cc3c4c(cc5c(c4c2cc1OC)OCO5)CCN3C [Dehydrodicentrine] (compound dose: 10 uM) | 0.946 ± 0.021 | 0.807 ± 0.12
COC(=O)C1=CO[C@@H](O[C@@H]2O[C@H](CO)[C@@H](O)[C@H](O)[C@H]2O)[C@@H]2C(CO)=C[C@H](O)[C@H]12 [Methyl deacetylasperulosidate] (compound dose: 10 uM) | 0.956 ± 0.085 | 1.15 ± 0.1
CC1OC(OC2C(CO)OC(OCC3OC(OC(=O)C45CCC(C)(C)CC4C4=CCC6C7(C)CCC(OC8OCC(O)C(O)C8O)C(C)(CO)C7CCC6(C)C4(C)CC5)C(O)C(O)C3O)C(O)C2O)C(O)C(O)C1O (stereo not given) [Hederacoside D] (compound dose: 10 uM) | 0.923 ± 0.067 | 0.851 ± 0.16
CC1(C(=O)O)CCC2(C)CCC3(C)C(=CC(=O)C4C5(C)CCC(O)C(C)(C)C5CCC43C)C2C1 (stereo not drawn) [18β-Glycyrrhetinic acid] (compound dose: 10 uM) | 1.02 ± 0.17 | 1.09 ± 0.18
COC(=O)C1=CC[C@@]23CC[C@@H]([C@@](C)(/C=C/C=C(\C)C(=O)O)OC2=O)[C@@]3(O)CC1 [Pseudolaric Acid C] (compound dose: 10 uM) | 0.927 ± 0.094 | 1.23 ± 0.051
C[C@@]12CC[C@@H]3[C@@](CC[C@H]4[C@@]3(C)CCC[C@@]4(C)C(=O)O)(CC1=O)C2 [Isosteviol] (compound dose: 10 uM) | 1.02 ± 0.084 | 0.998 ± 0.055
CC(C)=CCC[C@](C)(O[C@@H]1O[C@H](CO[C@@H]2O[C@H](CO)[C@@H](O)[C@H](O)[C@H]2O)[C@@H](O)[C@H](O)[C@H]1O)[C@H]1CC[C@]2(C)[C@@H]1[C@H](O)C[C@@H]1[C@@]3(C)CC[C@H](O[C@@H]4O[C@H](CO)[C@@H](O)[C@H](O)[C@H]4O[C@@H]4O[C@H](CO)[C@@H](O)[C@H](O)[C@H]4O[C@@H]4OC[C@@H](O)[C@H](O)[C@H]4O)C(C)(C)[C@@H]3CC[C@]12C [Notoginsenoside Fa] (compound dose: 10 uM) | 1.21 ± 0.15 | 1.06 ± 0.13
CC1(C)CC[C@]2(C(=O)O)CC[C@]3(C)C(=CC[C@@H]4[C@@]5(C)CC[C@H](O[C@@H]6O[C@H](C(=O)O)[C@@H](O)[C@H](O[C@@H]7OC[C@@H](O)[C@H](O)[C@H]7O)[C@H]6O)C(C)(C)[C@@H]5CC[C@]43C)[C@@H]2C1 [Momordin Ic] (compound dose: 10 uM) | 1.07 ± 0.023 | 0.967 ± 0.2
O=c1c(O)c(-c2ccc(O)c(O)c2)oc2cc(O)cc(O)c12 [Quercetin] (compound dose: 10 uM) | 0.974 ± 0.095 | 0.738 ± 0.2
C=C(CC[C@@H](C(=O)O)[C@H]1[C@H](O)C[C@@]2(C)C3=C(CC[C@]12C)[C@@]1(C)CC[C@H](OC(C)=O)C(C)(C)[C@@H]1CC3)C(C)C [Pachymic acid] (compound dose: 10 uM) | 0.862 ± 0.1 | 0.872 ± 0.093
CC(C)=CCC[C@](C)(O)[C@H]1CC[C@]2(C)[C@@H]1[C@H](O)C[C@@H]1[C@@]3(C)CC[C@H](O)C(C)(C)[C@@H]3[C@@H](O[C@@H]3O[C@H](CO)[C@@H](O)[C@H](O)[C@H]3O[C@@H]3O[C@H](CO)[C@@H](O)[C@H](O)[C@H]3O)C[C@]12C [Ginsenoside Rf] (compound dose: 10 uM) | 0.9642 ± 0.0068 | 0.749 ± 0.17

SMILES | cell viability [1] | kynurenine production [2]
COC(=O)[C@]12OC[C@]34[C@H]([C@@H](O)[C@@H]1O)[C@@]1(C)CC(=O)C(O)=C(C)[C@@H]1C[C@H]3OC(=O)[C@H](OC(=O)C=C(C)C)[C@@H]24 [Brusatol] (compound dose: 10 uM) | 0.432 ± 0.034 | 0.1176 ± 0.00049
C=C1[C@H](OC(C)=O)[C@@H](OC(C)=O)[C@@H](OC(C)=O)C(C)(C)/C=C/[C@H](C)[C@H](OC(C)=O)[C@@]2(O)C[C@@](C)(OC(C)=O)[C@H](OC(=O)c3ccccc3)[C@@H]2[C@H]1OC(C)=O [Jatrophane 2] (compound dose: 10 uM) | 1.08 ± 0.062 | 0.926 ± 0.049
Cc1ccc(C(C)C)cc2c(C)ccc1-2 [Guaiazulene] (compound dose: 10 uM) | 1.1 ± 0.013 | 0.915 ± 0.21
C[C@@H]1CC[C@]2(C(=O)O[C@@H]3O[C@H](CO)[C@@H](O)[C@H](O)[C@H]3O)CC[C@]3(C)C(=CC[C@@H]4[C@@]5(C)CC[C@H](O[C@@H]6OC[C@H](O)[C@H](O)[C@H]6O)C(C)(C)[C@@H]5CC[C@]43C)[C@@H]2[C@]1(C)O [Ziyuglycoside I] (compound dose: 10 uM) | 0.947 ± 0.068 | 0.804 ± 0.19
COC(=O)[C@]1(C)CC[C@]2(C(=O)O[C@@H]3O[C@H](CO)[C@@H](O)[C@H](O)[C@H]3O)CC[C@]3(C)C(=CC[C@@H]4[C@@]5(C)C[C@H](O)[C@H](O[C@@H]6OC[C@@H](O[C@@H]7O[C@H](CO)[C@@H](O)[C@H](O)[C@H]7O)[C@H](O)[C@H]6O)[C@@](C)(CO)C5CC[C@]43C)[C@H]2C1 (stereo not given in full) [Esculentoside H] (compound dose: 10 uM) | 0.984 ± 0.043 | 0.825 ± 0.099
C[C@@H]1CC[C@]2(C)CC[C@]3(C)C(=CC(=O)C4[C@@]5(C)CC[C@@H](O)[C@](C)(C(=O)O)C5CC[C@]43C)C2[C@H]1C (stereo partly drawn) [11-Keto-beta-boswellic acid] (compound dose: 10 uM) | 0.949 ± 0.013 | 0.94 ± 0.12
O=C1C[C@@H](O[C@@H]2O[C@H](CO)[C@@H](O)[C@H](O)[C@H]2O)CO1 [Kinsenoside] (compound dose: 10 uM) | 0.971 ± 0.18 | 1.01 ± 0.34
C[C@@H]1O[C@@H](OC[C@H]2O[C@@H](Oc3c(-c4ccc(O)cc4)oc4cc(O)cc(O)c4c3=O)[C@H](O)[C@@H](O)[C@@H]2O)[C@H](O)[C@H](O)[C@H]1O [Kaempferol 3-rutinoside] (compound dose: 10 uM) | 1.1 ± 0.14 | 0.955 ± 0.049
CC(C)=C[C@H]1C[C@](C)(O)[C@H]2[C@H]3CC[C@@H]4[C@@]5(C)CC[C@H](O[C@@H]6O[C@H](CO)[C@@H](O)[C@H](O[C@@H]7O[C@H](CO)[C@@H](O)[C@H](O)[C@H]7O)[C@H]6O[C@@H]6O[C@@H](CO)[C@H](O)[C@H]6O)C(C)(C)[C@@H]5CC[C@@]4(C)[C@@]34CO[C@@]2(C4)O1 [Bacoside A3] (compound dose: 10 uM) | 0.944 ± 0.034 | 0.672 ± 0.11
Cc1ccc(C(C)C)cc1O [Carvacrol] (compound dose: 10 uM) | 1.06 ± 0.036 | 0.855 ± 0.035
CC(C)=CCC[C@@](C)(O)[C@H]1CC[C@]2(C)[C@@H]1[C@H](O)C[C@@H]1[C@@]3(C)CC[C@H](O[C@@H]4O[C@H](CO)[C@@H](O)[C@H](O)[C@H]4O[C@@H]4O[C@H](CO)[C@@H](O)[C@H](O)[C@H]4O[C@@H]4OC[C@@H](O)[C@H](O)[C@H]4O)C(C)(C)[C@@H]3CC[C@]12C [Notoginsenoside Ft1] (compound dose: 2 uM) | 0.899 ± 0.026 | 0.86 ± 0.16
C=C(C(=O)O)[C@@H]1CC[C@@H](C)[C@@H]2CCC(C)=C[C@@H]21 [Artemisic acid] (compound dose: 10 uM) | 0.828 ± 0.3 | 0.594 ± 0.14
CC1=CCC(O)(C(C)C)CC1 (stereo not given) [Terpineol] (compound dose: 10 uM) | 0.969 ± 0.087 | 0.885 ± 0.087
CC[C@@H](C(=O)[C@@H](C)[C@@H](O)[C@H](C)CCc1ccc(C)c(O)c1C(=O)O)[C@H]1O[C@](CC)([C@H]2CC[C@](O)(CC)[C@H](C)O2)C[C@@H]1C [Lasalocid] (compound dose: 10 uM) | 0.877 ± 0.017 | 0.509 ± 0.022
C[C@H](CC[C@@H](OC[C@@H]1O[C@H](OC[C@H]2O[C@@H](O)[C@H](O)[C@@H](O)[C@@H]2O)[C@@H](O)[C@H](O)[C@H]1O)C(C)(C)O)[C@H]1CC[C@@]2(C)[C@@H]3CC=C4[C@@H](CC[C@H](O)C4(C)C)[C@]3(C)[C@H](O)C[C@]12C [Mogroside IIA1] (compound dose: 10 uM) | 1.22 ± 0.15 | 1.07 ± 0.13
COc1ccc2cc1Oc1ccc(cc1)C[C@H]1c3cc(c(OC)cc3CCN1C)Oc1c(OC)c(OC)cc3c1[C@H](C2)N(C)CC3 [Tetrandrine] (compound dose: 10 uM) | 1.047 ± 0.0084 | 1.11 ± 0.024
CC1(C)CC[C@]2(C(=O)O[C@@H]3O[C@H](CO)[C@@H](O)[C@H](O)[C@H]3O)CC[C@]3(C)C(=CC[C@@H]4[C@@]5(C)CC[C@H](O[C@@H]6O[C@H](C(=O)O)[C@@H](O)[C@H](O)[C@H]6O)C(C)(C)[C@@H]5CC[C@]43C)[C@@H]2C1 [Chikusetsusaponin Iva] (compound dose: 10 uM) | 0.986 ± 0.01 | 0.788 ± 0.14
